For 45 sequences, binding signal results are on record in PMC10726135, “HNF4α isoforms regulate the circadian balance between carbohydrate and lipid metabolism in the liver”.

Over roughly 18,000 sequences, “log2 normalized intensity” has its median near 0.36; the highest 2% begin near 7.3. What follows is part of a selection rich in the highest values, with near analogues and random picks from the rest.

The target of this experiment is T1, HNF4alpha8 (COS-7 nuclear extract) (Homo sapiens, UniProt P41235-5 1-452).
T1 sequence: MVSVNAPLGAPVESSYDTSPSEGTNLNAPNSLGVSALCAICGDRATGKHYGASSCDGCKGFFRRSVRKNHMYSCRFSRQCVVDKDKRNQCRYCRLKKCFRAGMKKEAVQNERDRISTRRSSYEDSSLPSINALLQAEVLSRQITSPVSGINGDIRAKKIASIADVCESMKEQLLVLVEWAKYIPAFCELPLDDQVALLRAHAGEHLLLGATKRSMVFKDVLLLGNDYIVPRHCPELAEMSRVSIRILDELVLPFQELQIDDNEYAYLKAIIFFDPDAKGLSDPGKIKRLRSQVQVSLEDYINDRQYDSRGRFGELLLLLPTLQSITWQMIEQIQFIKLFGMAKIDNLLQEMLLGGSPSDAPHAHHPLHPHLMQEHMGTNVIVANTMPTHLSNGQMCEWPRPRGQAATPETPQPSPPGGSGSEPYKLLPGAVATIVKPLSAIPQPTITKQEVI
Put plainly: protein-binding microarray; COS-7 nuclear extract on double-stranded Agilent 4x180k PBM; binding buffer, salt, pH and temperature not given in the material; high values mean tight binding. To be noted: chain copies: 2; label: 3' end of strand 1 on the slide; dsDNA, one strand shown. In a few lines: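 Binding signal was defined as the normalized, background-corrected gProcessedSignal reported by Agilent software. It came from nuclear extracts of COS-7 cells transiently transfected with a human HNF4α isoform expression vector, applied to a custom Agilent SurePrint G3 4x180k array. That array held ~44,000 test sequences in quadruplicate as double-stranded ~60-nt oligonucleotides, and bound HNF4α was imaged at 2-µm resolution on an Agilent G2565CA scanner.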
Consider “ACCCCACTTTGGTTCACCGCTCACTGCTCCGCCTAGGGAGATTAGAGTATCGGTCGA”, for which the binding signal is -0.611 log2 normalized intensity. The result for “TGGAGCATGACCCTTTGCAGGTGGGAGAGGGCCTAGGGAGATTAGAGTATCGGTCGA” reads 0.928 log2 normalized intensity; that for “GTTGAGAACTGAGTTTAGAATTTGAACTATGCCTAGGGAGATTAGAGTATCGGTCGA”, 3.68 log2 normalized intensity; that for “TCTTCCTAGGCAATCCCATGACCTTTGTACGCCTAGGGAGATTAGAGTATCGGTCGA”, 9.08 log2 normalized intensity. As to “AAAGTCCAACACAGAAGCCTTTTGTTCTTTGCCTAGGGAGATTAGAGTATCGGTCGA”, the binding signal stood at 2.15 log2 normalized intensity. “TGGGCCCACAGATGATCAAAGGTCAGTCTTGCCTAGGGAGATTAGAGTATCGGTCGA”: the binding signal was 7.25 log2 normalized intensity. The result for “TCACAGTGCCTCTGCAAGTTGGCCTTACTAGCCTAGGGAGATTAGAGTATCGGTCGA” reads -0.0691 log2 normalized intensity. The figure for “TTCAGAAGACTTCCTGGCCTCTCTGCAAATGCCTAGGGAGATTAGAGTATCGGTCGA” is -0.39 log2 normalized intensity; for “TGATAAAGGGGGCAAAGGGCATGGGCAGCTGCCTAGGGAGATTAGAGTATCGGTCGA” it is 4.41 log2 normalized intensity. For the sequence “TGGGGTATCAGGTGGTGATGGTGGGAGGGAGCCTAGGGAGATTAGAGTATCGGTCGA”, the binding signal is -0.797 log2 normalized intensity. The result for “TGCCTTTGATCAGGGACCTTTGTTCCTTTAGCCTAGGGAGATTAGAGTATCGGTCGA” reads 5 log2 normalized intensity; that for “ATCCCGTGGACTTTGCCTGCCCATCCCGTGGCCTAGGGAGATTAGAGTATCGGTCGA”, 4.23 log2 normalized intensity; that for “CCCCTCAGTTTTTCTCTTTTGACCTTTGGAGCCTAGGGAGATTAGAGTATCGGTCGA”, 9.54 log2 normalized intensity. The figure for “GAACAAAGGTTGGTGTGAACCAGGGTTAAGGCCTAGGGAGATTAGAGTATCGGTCGA” is 1.59 log2 normalized intensity; for “TCTTTTTAATCAATAATCTTTGCCCTTGAAGCCTAGGGAGATTAGAGTATCGGTCGA” it is 3.49 log2 normalized intensity. The figure for “GTCCAGAGTTTAAATGACCTCTGCCCTTCCGCCTAGGGAGATTAGAGTATCGGTCGA” is 7.43 log2 normalized intensity; for “AAAGCCATCAGCACTGGTTCAAAGTGTAGCGCCTAGGGAGATTAGAGTATCGGTCGA” it is 1.25 log2 normalized intensity. In the case of “AGCTGCCCTTTGCACATGCCCCTCCCAGGGGCCTAGGGAGATTAGAGTATCGGTCGA”, the binding signal was found to be 2.81 log2 normalized intensity. The result for “GGCGTGGACTTCGCTCCGCCGCTAGGTGGCGCCTAGGGAGATTAGAGTATCGGTCGA” reads 3.13 log2 normalized intensity; that for “AAGTATCTCGGTCAAACCTTTGACCCTTTAGCCTAGGGAGATTAGAGTATCGGTCGA”, 6.9 log2 normalized intensity. The result for “CTCCACTTGGGTATCAGATAGTCCAATGTCGCCTAGGGAGATTAGAGTATCGGTCGA” reads 2.52 log2 normalized intensity; that for “TTTTTTTTTTGAGATGGAATCTTGCCCTGTGCCTAGGGAGATTAGAGTATCGGTCGA”, 3.54 log2 normalized intensity. On to “ATCAGAGCAAAGTTCAATTTCCAACAAATGGCCTAGGGAGATTAGAGTATCGGTCGA”, for which the binding signal came out at 3.74 log2 normalized intensity.

With “GGAGGTGACCTTTGGTTGTCCTTACTGCTAGCCTAGGGAGATTAGAGTATCGGTCGA”, the binding signal came out at 4.22 log2 normalized intensity. Regarding “TTCTGCCCCTTGCTCCTGCTTGCTGGCTTTGCCTAGGGAGATTAGAGTATCGGTCGA”, the binding signal was 1.35 log2 normalized intensity. Turning to “ATCAGAGCTGGATGTGAGTTATGACTACTTGCCTAGGGAGATTAGAGTATCGGTCGA”, the binding signal came out at 0.62 log2 normalized intensity. As to “TTTGCCATTTGGAGAGAGTTTGGCCCCAGTGCCTAGGGAGATTAGAGTATCGGTCGA”, the binding signal came out at 2.83 log2 normalized intensity.

On to “ACAGTTCTGATACATTGGACAACTGTACTTGCCTAGGGAGATTAGAGTATCGGTCGA”, for which the binding signal was found to be 2.21 log2 normalized intensity. The figure for “TCTGGGATGTTGGGAGGAGTGGACTTTGATGCCTAGGGAGATTAGAGTATCGGTCGA” is 6.84 log2 normalized intensity; for “TCTGCAGCAGATGGCCAGCCTTTGGACTTTGCCTAGGGAGATTAGAGTATCGGTCGA” it is 8.08 log2 normalized intensity; for “CAAAGGTCATAATTTGATCCAGTGTGCAAAGCCTAGGGAGATTAGAGTATCGGTCGA” it is 4.08 log2 normalized intensity. The figure for “TCTTATTGCCTCATGTTTGCAGAATGGCTGGCCTAGGGAGATTAGAGTATCGGTCGA” is 0.617 log2 normalized intensity; for “CCTGCTTCCAGGCTTGTACCTTGACCTTCTGCCTAGGGAGATTAGAGTATCGGTCGA” it is 7.46 log2 normalized intensity. Regarding “TGACAAGCAAACACAAACTATGACCTTTGAGCCTAGGGAGATTAGAGTATCGGTCGA”, the binding signal is 9.22 log2 normalized intensity. The result for “GACCTTTGAACACCACAAGTTTGAACTGCAGCCTAGGGAGATTAGAGTATCGGTCGA” reads 5.65 log2 normalized intensity. The result for “GCAAAGGTCAGCTCATTCCCTAGGGCTCGGGCCTAGGGAGATTAGAGTATCGGTCGA” reads -0.991 log2 normalized intensity; that for “TGATCTTTGAAACATAACAGCAACAACACAGCCTAGGGAGATTAGAGTATCGGTCGA”, 0.241 log2 normalized intensity; that for “TTTTCAATCTTATTTTTACTATGTGGCATTGCCTAGGGAGATTAGAGTATCGGTCGA”, 1.35 log2 normalized intensity.

As for “CTGGCAGCACCTGAAGAATTTGGACTTTGCGCCTAGGGAGATTAGAGTATCGGTCGA”, the binding signal was determined as 8.33 log2 normalized intensity.

For “ATATCCCTGAGAGGCCAGTTTGACCTTTGCGCCTAGGGAGATTAGAGTATCGGTCGA”, the binding signal is 8.82 log2 normalized intensity.

With “GACCAGTCTGCCTGACTCCAGAGTCCAAACGCCTAGGGAGATTAGAGTATCGGTCGA”, the binding signal was determined as 4.23 log2 normalized intensity. For the sequence “CGGTGAGGGATTGTTTAGGTACAAAGTCCAGCCTAGGGAGATTAGAGTATCGGTCGA”, the binding signal was 8.89 log2 normalized intensity.

On to “TCAGGCCATTTCACCTTTGCCCTGTCAGTCGCCTAGGGAGATTAGAGTATCGGTCGA”, for which the binding signal came out at 6.79 log2 normalized intensity. The result for “TCTAACATTTTTGACCTTCAGCATCTTCAAGCCTAGGGAGATTAGAGTATCGGTCGA” reads 3.81 log2 normalized intensity; that for “AAGGGTCAATGTGATCAGGTGTGGGCATTAGCCTAGGGAGATTAGAGTATCGGTCGA”, 1.3 log2 normalized intensity.
